# Test results from PubChem BioAssay.
# Activity calls are given as the source filed them.
# Tests used:
# [1] = tested on: PRMT1 (protein arginine N-methyltransferase 1); experiment: PRMT1 binders on small-molecule microarrays, primary screen, biochemical, small-molecule microarray, 635 nm fluorescence (AID 1088); settings: small-molecule microarray binding, higher = more signal;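 also: binding of Prmt1 protein to compounds spotted on small-molecule microarray slides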
# [2] = yeast growth modulation, basal conditions, primary screen, YJM789 clinical isolate, OD600, 24 h (AID 1089);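 also: growth of clinical yeast isolate S. cerevisiae YJM 789 seeded 1000 cells per well; test concentration not given here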; settings: S. cerevisiae YJM789 growth, higher = more signal, called active from +8 up or from −8 down
# [3] = fission yeast growth modulation, primary screen, strain 972, OD600, 24 h, no modulator (AID 1090);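 also: basal condition with compound alone and no growth modifier present; test concentration not given here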; settings: S. pombe 972 growth, higher = more signal, called active from +8 up or from −8 down
# [4] = S. cerevisiae growth modulation with rapamycin, primary screen, strain BY4716, OD600, 96 h (AID 1091); settings: higher = more signal, called active from +8 up or from −8 down; also: test concentration not given here
# [5] = target: Torsin-1A-interacting protein 2 (Homo sapiens) (UniProt Q8NFQ8); experiment: LULL1 binders on small-molecule microarray, primary screen, cell lysate, human LULL1 lysate, 635/667 nm fluorescence (AID 1092); settings: hLULL1 lysate binding, 635 nm fluorescence, higher = more signal;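 also: probe is lysate of COS7 cells overexpressing human LULL1; score merges per-feature 667 nm fluorescence with signal-to-noise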
# [6] = E. coli growth modulation, two-sided OD650, primary screen, E. coli filamentation project, strain DRC41, 24 h (AID 1093); settings: OD650, 24 h, higher = more signal, called active from +8 up or from −8 down;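 also: MC1000 strain lacking acrAB efflux and sulA so SOS filamentation is blocked; test concentration not given here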
# [7] = small-molecule microarray binders of probe aLefty2, primary screen, biochemical, biotinylated probe, 635/667 nm fluorescence (AID 1094); settings: higher = more signal;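 also: score merges spot fluorescence near 667 nm with spot signal-to-noise ratio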
# [8] = tested on: Noggin (protein binding on small-molecule microarray); experiment: Noggin binders on small-molecule microarray, primary screen, biochemical, 635/667 nm fluorescence (AID 1095); settings: 635 nm fluorescence, higher = more signal;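 also: score merges 667 nm feature fluorescence with signal to noise over triplicate slides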
# [9] = target: Neurogenic locus notch homolog protein 3 (Homo sapiens) (UniProt Q9UM47); experiment: NOTCH3 binders on small-molecule microarray, primary screen, biochemical, 635/667 nm fluorescence (AID 1096); settings: NOTCH3 binding, 635 nm fluorescence, higher = more signal
# [10] = small-molecule microarray binders of probe aEGFR, primary screen, biochemical, biotinylated probe, 635/667 nm fluorescence (AID 1097); settings: higher = more signal;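 also: probe is a biotinylated anti-EGFR antibody binding compounds printed on slides; score combines fluorescence near 667 nm and signal to noise of each spot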
# [11] = tested on: Plasmodium falciparum Sir2 (PF13_0152, Sir2A); experiment: pfSir2 binders on small-molecule microarrays, primary screen, biochemical, small-molecule microarray, 635 nm fluorescence (AID 1098); settings: small-molecule microarray binding, fluorescence 635 nm; higher = more signal;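 also: score merges spot fluorescence intensity with its signal-to-noise ratio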
# [12] = small-molecule microarray binders of probe aDKK1, primary screen, biochemical, biotinylated probe, 635/667 nm fluorescence (AID 1099); settings: higher = more signal;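 also: score merges 667nm spot fluorescence with signal to noise across triplicate slides; reference of the scale not given here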
# [13] = small-molecule microarray binders of probe aCHRDL2, primary screen, biochemical, biotinylated probe, 635/667 nm fluorescence (AID 1100); settings: higher = more signal
# [14] = splicing luciferase reporter signal modulators, primary screen, spliceosome inhibition project, cell-based, HEK293, splice +/- reporter (AID 1101); settings: luminescence, 24 h, higher = more signal, called active from +8 up or from −8 down;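 also: HEK293 cells carrying a splicing-competent luciferase reporter gene; test concentration not given here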
# [15] = target: Fibroblast growth factor 10 (Homo sapiens) (UniProt O15520); experiment: FGF10 binders on small-molecule microarrays, primary screen, biochemical, small-molecule microarray, 635 nm fluorescence (AID 1102); settings: FGF10 binding, fluorescence 635 nm, higher = more signal
# [16] = tested on: glycogen synthase kinase-3 (GSK3A per assay name; protocol says GSK3B); experiment: GSK3 binders on small-molecule microarrays, primary screen, biochemical, small-molecule microarray, 635 nm fluorescence, GSK3A (AID 1103); settings: small-molecule microarray binding, fluorescence 635 nm; higher = more signal; also: the record names both GSK3A and GSK3B
# [17] = target: Epidermal growth factor receptor (Homo sapiens) (UniProt P00533); experiment: EGFR binders on small-molecule microarrays, primary screen, biochemical, small-molecule microarray, 635 nm fluorescence (AID 1104); settings: EGFR binding, higher = more signal;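 also: score merges 667 nm emission intensity with spot signal to noise over triplicate slides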
# [18] = target: Follistatin-related protein 3 (Homo sapiens) (UniProt O95633); experiment: FSTL3 binders on small-molecule microarrays, primary screen, biochemical, small-molecule microarray, 635 nm fluorescence (AID 1105); settings: FSTL3 binding, higher = more signal;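 also: score merges emission near 667 nm and signal to noise per printed spot across three slides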
# [19] = target: Dickkopf-related protein 1 (Homo sapiens) (UniProt O94907); experiment: DKK1 binders on small-molecule microarrays, primary screen, biochemical, small-molecule microarray, 635 nm fluorescence scan (AID 1106); settings: DKK1 binding, higher = more signal;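 also: score merges emission near 667 nm with signal to noise over three replicate slides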
# [20] = tested on: Inhibin beta A chain (activin A); experiment: INHBA (activin A) binders on microarrays, primary screen, biochemical, small-molecule microarray, 635 nm fluorescence scan (AID 1107); settings: small-molecule microarray binding, higher = more signal;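 also: mouse activin A protein probed at 4.33 µg/mL on printed slides; score merges bound-protein fluorescence near 667 nm with spot signal-to-noise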
# Sequence of Torsin-1A-interacting protein 2 (Homo sapiens) (Q8NFQ8 whole entry, looked up): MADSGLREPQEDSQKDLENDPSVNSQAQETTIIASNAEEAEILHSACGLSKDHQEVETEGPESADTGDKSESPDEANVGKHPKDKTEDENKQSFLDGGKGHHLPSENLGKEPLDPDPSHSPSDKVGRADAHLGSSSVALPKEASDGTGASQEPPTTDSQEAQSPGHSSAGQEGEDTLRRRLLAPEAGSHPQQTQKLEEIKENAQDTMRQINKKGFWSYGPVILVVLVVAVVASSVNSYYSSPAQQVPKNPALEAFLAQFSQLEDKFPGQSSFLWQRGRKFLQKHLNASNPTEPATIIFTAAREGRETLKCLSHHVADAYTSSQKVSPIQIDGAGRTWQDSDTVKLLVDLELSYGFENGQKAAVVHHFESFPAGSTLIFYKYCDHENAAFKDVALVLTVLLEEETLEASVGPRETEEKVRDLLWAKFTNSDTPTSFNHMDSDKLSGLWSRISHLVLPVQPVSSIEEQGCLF
# Sequence of Epidermal growth factor receptor (Homo sapiens) (P00533 whole entry, looked up): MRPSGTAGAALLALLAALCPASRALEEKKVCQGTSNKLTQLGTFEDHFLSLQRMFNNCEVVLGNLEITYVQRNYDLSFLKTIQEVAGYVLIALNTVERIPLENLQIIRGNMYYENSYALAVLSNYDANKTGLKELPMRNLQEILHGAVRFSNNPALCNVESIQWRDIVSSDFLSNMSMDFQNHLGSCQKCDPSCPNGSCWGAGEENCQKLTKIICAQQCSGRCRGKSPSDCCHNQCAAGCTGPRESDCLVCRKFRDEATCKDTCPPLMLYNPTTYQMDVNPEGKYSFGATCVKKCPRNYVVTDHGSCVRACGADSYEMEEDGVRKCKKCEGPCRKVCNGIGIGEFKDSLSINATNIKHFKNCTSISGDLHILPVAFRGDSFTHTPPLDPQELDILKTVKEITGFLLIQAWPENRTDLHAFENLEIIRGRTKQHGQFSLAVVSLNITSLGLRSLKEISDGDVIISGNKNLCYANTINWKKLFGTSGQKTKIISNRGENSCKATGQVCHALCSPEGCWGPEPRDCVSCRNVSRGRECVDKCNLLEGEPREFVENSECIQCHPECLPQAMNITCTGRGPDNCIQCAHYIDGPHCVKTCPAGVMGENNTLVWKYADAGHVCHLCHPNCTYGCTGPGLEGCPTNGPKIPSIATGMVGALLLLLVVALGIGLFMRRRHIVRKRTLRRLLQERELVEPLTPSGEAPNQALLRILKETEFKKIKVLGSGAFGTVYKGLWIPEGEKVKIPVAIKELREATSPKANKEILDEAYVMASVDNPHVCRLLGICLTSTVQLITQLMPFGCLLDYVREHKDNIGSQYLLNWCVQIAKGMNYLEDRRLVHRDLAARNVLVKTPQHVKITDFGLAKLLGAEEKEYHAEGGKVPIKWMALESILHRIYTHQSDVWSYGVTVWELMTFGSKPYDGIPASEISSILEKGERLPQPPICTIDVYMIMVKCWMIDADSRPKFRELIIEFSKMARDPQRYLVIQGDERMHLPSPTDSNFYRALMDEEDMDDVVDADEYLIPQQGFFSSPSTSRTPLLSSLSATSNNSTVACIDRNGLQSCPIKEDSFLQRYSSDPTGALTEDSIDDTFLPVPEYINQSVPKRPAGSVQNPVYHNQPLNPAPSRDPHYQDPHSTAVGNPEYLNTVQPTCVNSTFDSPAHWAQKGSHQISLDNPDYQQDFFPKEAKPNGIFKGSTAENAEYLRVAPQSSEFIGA
# Sequence of Neurogenic locus notch homolog protein 3 (Homo sapiens) (Q9UM47 whole entry, looked up): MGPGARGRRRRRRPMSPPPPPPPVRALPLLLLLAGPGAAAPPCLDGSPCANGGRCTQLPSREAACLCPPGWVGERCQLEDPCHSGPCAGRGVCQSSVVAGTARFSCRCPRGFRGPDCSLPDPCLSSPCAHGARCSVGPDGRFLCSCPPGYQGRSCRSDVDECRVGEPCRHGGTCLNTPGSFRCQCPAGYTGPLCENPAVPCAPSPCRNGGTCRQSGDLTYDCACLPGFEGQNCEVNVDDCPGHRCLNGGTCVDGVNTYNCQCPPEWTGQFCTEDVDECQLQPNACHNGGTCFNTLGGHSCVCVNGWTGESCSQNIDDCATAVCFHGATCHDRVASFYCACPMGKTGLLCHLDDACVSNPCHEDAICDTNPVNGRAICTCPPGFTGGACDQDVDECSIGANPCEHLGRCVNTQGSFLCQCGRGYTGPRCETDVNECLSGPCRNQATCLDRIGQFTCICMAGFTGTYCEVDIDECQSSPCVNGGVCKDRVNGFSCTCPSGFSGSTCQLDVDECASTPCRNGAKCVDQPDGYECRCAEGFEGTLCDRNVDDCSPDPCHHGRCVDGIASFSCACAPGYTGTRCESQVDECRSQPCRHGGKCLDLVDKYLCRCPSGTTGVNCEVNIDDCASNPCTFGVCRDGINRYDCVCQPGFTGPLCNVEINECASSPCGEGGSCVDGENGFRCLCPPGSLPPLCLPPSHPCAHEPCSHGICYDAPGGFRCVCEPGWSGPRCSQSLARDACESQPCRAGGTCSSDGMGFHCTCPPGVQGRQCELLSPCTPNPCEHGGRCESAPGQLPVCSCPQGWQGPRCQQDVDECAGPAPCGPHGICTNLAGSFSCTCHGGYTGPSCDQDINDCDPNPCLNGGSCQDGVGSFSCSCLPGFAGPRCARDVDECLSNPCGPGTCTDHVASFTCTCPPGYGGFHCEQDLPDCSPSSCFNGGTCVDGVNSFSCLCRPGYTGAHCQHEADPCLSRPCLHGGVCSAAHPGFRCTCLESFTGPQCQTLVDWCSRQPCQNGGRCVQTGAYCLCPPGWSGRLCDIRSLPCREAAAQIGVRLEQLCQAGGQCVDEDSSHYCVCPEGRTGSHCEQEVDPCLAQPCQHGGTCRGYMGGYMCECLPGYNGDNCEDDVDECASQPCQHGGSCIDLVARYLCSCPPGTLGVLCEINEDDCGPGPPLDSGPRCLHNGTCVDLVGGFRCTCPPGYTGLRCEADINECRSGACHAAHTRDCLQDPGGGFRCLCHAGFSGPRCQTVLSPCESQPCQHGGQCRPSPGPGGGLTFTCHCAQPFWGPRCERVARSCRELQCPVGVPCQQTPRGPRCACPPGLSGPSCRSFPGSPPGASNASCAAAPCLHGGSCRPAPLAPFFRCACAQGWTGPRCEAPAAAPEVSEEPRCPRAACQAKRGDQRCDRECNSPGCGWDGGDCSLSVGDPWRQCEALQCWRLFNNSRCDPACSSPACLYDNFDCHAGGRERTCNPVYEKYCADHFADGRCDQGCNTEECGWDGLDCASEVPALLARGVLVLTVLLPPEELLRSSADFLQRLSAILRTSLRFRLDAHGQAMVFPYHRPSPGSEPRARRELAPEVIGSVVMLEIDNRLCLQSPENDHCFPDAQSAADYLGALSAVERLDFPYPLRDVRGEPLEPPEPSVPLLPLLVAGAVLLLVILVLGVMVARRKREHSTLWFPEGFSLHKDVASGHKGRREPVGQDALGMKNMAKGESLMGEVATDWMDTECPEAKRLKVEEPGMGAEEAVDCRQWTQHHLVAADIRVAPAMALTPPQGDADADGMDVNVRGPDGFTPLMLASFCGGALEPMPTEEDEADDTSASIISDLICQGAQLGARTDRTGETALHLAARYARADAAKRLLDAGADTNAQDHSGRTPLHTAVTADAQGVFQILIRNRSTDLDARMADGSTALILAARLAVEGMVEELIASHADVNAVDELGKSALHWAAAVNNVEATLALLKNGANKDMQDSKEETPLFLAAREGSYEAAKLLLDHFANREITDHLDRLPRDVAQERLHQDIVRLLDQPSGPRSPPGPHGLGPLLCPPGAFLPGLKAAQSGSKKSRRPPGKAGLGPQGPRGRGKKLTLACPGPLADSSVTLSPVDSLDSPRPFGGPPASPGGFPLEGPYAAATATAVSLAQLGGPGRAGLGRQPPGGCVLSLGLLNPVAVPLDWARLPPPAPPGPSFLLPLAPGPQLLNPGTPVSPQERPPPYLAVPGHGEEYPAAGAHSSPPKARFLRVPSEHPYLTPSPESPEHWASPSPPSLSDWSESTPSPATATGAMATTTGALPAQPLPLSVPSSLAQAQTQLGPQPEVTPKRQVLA
# Sequence of Fibroblast growth factor 10 (Homo sapiens) (O15520 whole entry, looked up): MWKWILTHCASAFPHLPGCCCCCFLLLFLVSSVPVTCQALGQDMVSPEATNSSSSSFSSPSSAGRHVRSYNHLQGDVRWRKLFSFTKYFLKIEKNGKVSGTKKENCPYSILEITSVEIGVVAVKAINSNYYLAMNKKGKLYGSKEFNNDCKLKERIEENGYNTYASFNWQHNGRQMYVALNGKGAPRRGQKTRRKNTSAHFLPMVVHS
# Sequence of Follistatin-related protein 3 (Homo sapiens) (O95633 whole entry, looked up): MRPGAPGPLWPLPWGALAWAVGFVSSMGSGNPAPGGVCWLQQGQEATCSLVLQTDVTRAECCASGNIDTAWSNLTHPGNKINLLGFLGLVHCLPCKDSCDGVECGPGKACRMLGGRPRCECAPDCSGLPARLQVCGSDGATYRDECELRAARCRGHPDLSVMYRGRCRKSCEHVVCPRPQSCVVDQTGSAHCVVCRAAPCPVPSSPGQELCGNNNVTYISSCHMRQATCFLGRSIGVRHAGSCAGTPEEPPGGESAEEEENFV
# Sequence of Dickkopf-related protein 1 (Homo sapiens) (O94907 whole entry, looked up): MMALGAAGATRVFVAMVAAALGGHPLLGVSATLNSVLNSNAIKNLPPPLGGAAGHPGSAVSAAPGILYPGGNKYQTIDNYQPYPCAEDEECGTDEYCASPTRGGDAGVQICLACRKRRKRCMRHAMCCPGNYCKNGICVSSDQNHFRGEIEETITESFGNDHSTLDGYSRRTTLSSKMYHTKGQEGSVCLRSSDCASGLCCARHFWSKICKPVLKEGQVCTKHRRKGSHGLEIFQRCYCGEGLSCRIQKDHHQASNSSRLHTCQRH
SMILES,composite z-score [1],z-score [2],z-score [3],z-score [4],composite z-score [5],z-score [6],composite z-score [7],composite z-score [8],composite z-score [9],composite z-score [10],composite z-score [11],composite z-score [12],composite z-score [13],z-score [14],composite z-score [15],composite z-score [16],composite z-score [17],composite z-score [18],composite z-score [19],composite z-score [20]
CCOC(=O)C1=C[C@@H](c2ccccc2)N(S(=O)(=O)c2ccc(C)cc2)[C@H]1c1ccc(OC)cc1,1.24,-1.13 (inactive),1.29 (inactive),0.698 (inactive),2.71,-0.685 (inactive),0.338,0.221,1.14,0.756,0.979,1.16,1.05,-0.71 (inactive),0.957,0.938,0.561,0.652,0.0786,1.25
[N-]=[N+]=NCc1ccccc1C[C@@]1(C(N)=O)N=C(c2ccc(OCCCO)cc2)O[C@@H]1c1ccccc1,1.56,-0.144 (inactive),0.0313 (inactive),13.3 (active),3.59,-0.412 (inactive),0.149,-0.734,-0.15,-0.108,1.15,0.67,1.04,-1.01 (inactive),0.001,-0.238,-0.892,-0.443,-1.38,0.389
CCOC(=O)C=Cc1cccc(C)c1O,0.23,-19.8 (active),-11.5 (active),-2.54 (inactive),0.236,0.666 (inactive),-0.166,-0.452,-0.0138,-0.099,0.995,-0.123,-0.0819,-1.41 (inactive),-0.119,-0.414,0.069,-0.101,-0.199,0.39
COc1ccccc1CN1C(=O)c2ccccc2[C@](Cc2ccccc2I)(C(=O)O)[C@@H]1c1ccc(CO)cc1,1.51,0.443 (inactive),0.812 (inactive),-0.0193 (inactive),2.45,1.28 (inactive),-0.0031,0.653,1,0.554,1.19,0.552,0.485,-0.498 (inactive),1.2,0.941,0.719,0.993,0.441,0.933
CS(=O)(=O)CCOC(=O)C1=CC(CCCO)=CC(c2ccc(CN3CCCC3)cc2)N(Cc2sc3ccccc3c2Cl)C=C1C(=O)OCCS(C)(=O)=O (stereo not given),1.54,-0.381 (inactive),-5.83 (inactive),-1.41 (inactive),2.06,-0.853 (inactive),0.27,0.563,1.04,0.447,1.37,0.518,-0.0725,0.576 (inactive),1.34,1.33,0.558,1,0.858,1.34
COC(=O)[C@@]1(Cc2ccc(F)cc2)[C@H]2c3cc(C(=O)N(C)C)n(Cc4ccc(OC(F)(F)F)cc4)c3C[C@H]2CN1C(=O)c1ccccc1,-1.21,0.784 (inactive),1.13 (inactive),1 (inactive),0.841,-0.623 (inactive),-0.0623,0.149,-0.0482,0.114,0.19,-0.0448,0.183,1.32 (inactive),0.251,0.22,0.18,0.298,0.0583,0.401
[N-]=[N+]=NCc1ccccc1[C@@H]1OC(c2ccc(OCCCO)cc2)=N[C@]1(CCS(=O)(=O)c1ccccc1)C(=O)O,0.627,0.302 (inactive),0.76 (inactive),0.248 (inactive),3.31,0.177 (inactive),0.17,-0.823,0.123,-0.0535,0.654,0.79,0.95,-0.551 (inactive),0.559,-0.0623,-0.231,-0.337,-0.713,1
N[C@@H](Cc1ccccc1)C(=O)NCc1cn(Cc2ccccc2)nn1,0.05,0.246 (inactive),-0.572 (inactive),-1.05 (inactive),-0.183,0.78 (inactive),0.0582,0.465,-0.005,0.0282,-0.522,0.0195,-0.283,0.0702 (inactive),0.735,0.179,0.113,0.594,0.545,0.85
COCCOC(=O)N1C(=O)[C@@]2(c3cc(C#CCCO)ccc31)[C@H](C(=O)Nc1nc3ccccc3s1)[C@H]1C(=O)O[C@H](c3ccccc3)[C@H](c3ccccc3)N1[C@@H]2c1ccc(O)cc1,1.54,1.32 (inactive),0.663 (inactive),2.23 (inactive),2.79,0.467 (inactive),0.027,0.797,1.03,0.152,0.972,0.513,0.355,-0.221 (inactive),1.16,1.34,0.989,1.43,0.957,0.211
C=C[C@H](C)[C@H](OC(=O)Nc1ccc(SC)cc1)c1ccc(OCCO)cc1,1.31,-3.79 (inactive),-2.34 (inactive),0.375 (inactive),1.53,0.938 (inactive),0.0548,0.415,0.862,-0.15,1.12,0.157,0.916,-3.34 (inactive),0.515,0.394,0.183,0.42,0.148,0.081
